# Experimental data: PubChem BioAssay (Tox21)
# Inconclusive results are not listed. A call without a number means that no potency is given here. The source made the active and inactive calls. Unless noted, calls come from the whole dose curve.
# What was measured:
# [1] = qHTS assay to identify small molecule agonists of the sonic hedgehog signaling (Shh) pathway (AID 1259368); note: series mostly up to about 92 µM; nearly all actives have a fitted effect of over 15% in size
# Procedure, shortened: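 NIH/3T3-derived 3T3Gli1-Luc cells carrying a stably integrated Gli1 response element–firefly luciferase reporter were plated, left 4 hr at 37 C, then given compounds in DMSO for 24 hr. Luminescence was read 30 min after adding luciferase reagent.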
# [2] = qHTS assay to identify small molecule antagonists of the sonic hedgehog signaling (Shh) pathway (AID 1259369); note: nearly all actives have a fitted effect of over 45% in size; note: potency is the fitted concentration of half-maximal effect
# Procedure, shortened: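 NIH/3T3-derived 3T3Gli1-Luc cells with stably integrated Gli1-Luc reporter were preincubated 4hr at 37 C, then given compounds in DMSO plus Shh conditioned medium and incubated 24hr. Firefly luciferase luminescence read after 30min reagent at room temperature.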
# [3] = biological target: Estrogen receptor beta (Homo sapiens) (UniProt Q92731); assay: qHTS assay to identify small molecule agonists of the estrogen receptor beta (ER-beta) signaling pathway (AID 1259377; active = well fitted activation curve with a large enough effect in the signal ratio in the repeat runs, not every such curve was filed as active; the % refers to the signal ratio)
# Procedure, shortened: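 In HEK293T cells bearing a UAS-beta-lactamase reporter under ER-beta control, DMSO-delivered compounds were incubated for 16 hr at 37C. Activity was detected as fluorescence 2 hours after LiveBLAzer B/G FRET substrate addition.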
# [4] = qHTS assay to identify small molecule agonists of the androgen receptor (AR) signaling pathway in the presence of an antagonist - cell viability counter screen (AID 1259379; active = well fitted curve in the direction sought with a large enough effect in the repeat runs; an effect the other way counts as inactive or inconclusive; note: nearly all actives have a fitted effect of over 25% in size; note: potency is the fitted concentration of half-maximal effect)
# Procedure, shortened: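 MDA-kb2 human breast carcinoma cells (stable MMTV-luciferase, AR/GR responsive) were seeded 3,000 cells/well, pre-incubated 5 hr at 37C without CO2, then given 3.0uM nilutamide and compounds at 15 concentrations for 16 hr. Viability was read by CellTiter-Fluor fluorescence.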
# [5] = biological target: Androgen receptor (Homo sapiens) (UniProt P10275); assay: qHTS assay to identify small molecule agonists of the androgen receptor (AR) signaling pathway in the presence of an antagonist (AID 1259381); note: nearly all actives have a fitted effect of over 15% in size; note: potency is the fitted concentration of half-maximal effect
# Procedure, shortened: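 MDA-kb2 human breast carcinoma cells carrying an MMTV-luciferase reporter (AR- and GR-responsive) were treated with compounds at 15 concentrations plus 3.0uM final nilutamide for 16hr at 37C without CO2; luminescence was read after ONE-Glo addition.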
# [6] = qHTS assay to identify small molecule antagonists of the estrogen receptor beta (ER-beta) signaling pathway - cell viability counter screen (AID 1259382; active = well fitted curve in the direction sought with a large enough effect in the repeat runs; an effect the other way counts as inactive or inconclusive; note: series mostly up to about 92 µM; nearly all actives have a fitted effect of over 55% in size)
# Procedure, shortened: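 ER-beta-UAS-bla HEK293T cells (2,000/well, 2% charcoal-stripped FBS) were pre-incubated 6 hr at 37C, then given compound plus 1nM final 17-beta-estradiol for 16 hr. Viability was read in the same wells by CellTiter-Glo luminescence after 30 min at room temperature.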
# [7] = biological target: Estrogen receptor (Homo sapiens) (UniProt P03372); assay: qHTS assay to identify small molecule agonists of the estrogen receptor alpha (ER-alpha) signaling pathway in the presence of an antagonist (AID 1259383); note: top concentration of the series differs between compounds; nearly all actives have a fitted effect of over 15% in size
# Procedure, shortened: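 VM7Luc4E2 cells (endogenous full-length ER-alpha, 4×ERE-luciferase) were precultured 5 days in phenol red-free medium with 10% charcoal-stripped FBS, given 10.0nM ICI-182,780 (final), then treated with compounds at 15 concentrations for 22hr at 37C; luminescence read with ONE-Glo.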
# [8] = biological target: Progesterone receptor (Homo sapiens) (UniProt P06401); assay: qHTS assay to identify small molecule agonists of the progesterone receptor (PR) signaling pathway (AID 1346784); note: nearly all actives have a fitted effect of over 30% in size
# Procedure, shortened: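 Using charcoal-stripped serum (2%) to limit endogenous steroids, PR-UAS-bla HEK 293T cells received compounds for 16 hr at 37C after 6 hr plating; beta-lactamase FRET fluorescence was recorded following 2 hr substrate loading at room temperature.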
# [9] = qHTS assay to identify small molecule antagonists of the TGF-beta/Smad signaling pathway - cell viability counter screen (AID 1346824; active = well fitted curve in the direction sought with a large enough effect in the repeat runs; an effect the other way counts as inactive or inconclusive; note: nearly all actives have a fitted effect of over 50% in size)
# Procedure, shortened: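 SBE-bla HEK 293T cells were plated overnight at 37 C, then given compounds in DMSO plus TGF-beta1 (added as 0.25 ng/mL solution) for 5 hr. After the bla read, CellTiter-Glo was added to the same wells and luminescence read after 30 min at room temperature.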
# [10] = qHTS assay to identify small molecule agonists of the TGF-beta/Smad signaling pathway - cell viability counter screen (AID 1346829; active = well fitted curve in the direction sought with a large enough effect in the repeat runs; an effect the other way counts as inactive or inconclusive; note: top concentration of the series differs between compounds; nearly all actives have a fitted effect of over 45% in size)
# Procedure, shortened: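 SBE-bla HEK 293T cells plated overnight, compound exposure 5 hr at 37 C. Viability read in the same wells by CellTiter-Glo luminescence after 30 min at room temperature, following the beta-lactamase read.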
# [11] = qHTS assay to identify small molecule agonists of the TGF-beta/Smad signaling pathway (AID 1346859; active = well fitted activation curve with a large enough effect in the signal ratio in the repeat runs, not every such curve was filed as active; the % refers to the signal ratio; note: series mostly up to about 77 µM)
# Procedure, shortened: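 Stable Smad binding element-beta-lactamase HEK 293T cells; 5 hr compound exposure at 37 C under 5% CO2; 2 hr room-temperature substrate step; fluorescence excited at 405 nm, collected at 460 nm and 530 nm.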
# [12] = biological target: Thyrotropin-releasing hormone receptor (Homo sapiens) (UniProt P34981); assay: qHTS assay to identify small molecule antagonists of the thyrotropin-releasing hormone receptor (TRHR) signaling pathway (AID 1346877; active = well fitted inhibition curve with a large enough effect in the repeat runs, not every such curve was filed as active; note: series mostly up to about 51 µM)
# Procedure, shortened: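 TRHR-expressing HEK293 cells were seeded, cultured 18 h at 37 °C, then loaded with calcium dye for 2 h. Compounds were pre-incubated 5 min at room temperature before 1 nM TRH (final) was added, and kinetic fluorescence was recorded for 3 min.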
# [13] = biological target: Estrogen receptor beta (Homo sapiens) (UniProt Q92731); assay: qHTS assay to identify small molecule antagonists of the estrogen receptor beta (ER-beta) signaling pathway (AID 1259378; active = well fitted inhibition curve with a large enough effect in the signal ratio in the repeat runs, not every such curve was filed as active; the % refers to the signal ratio; note: potency is the fitted concentration of half-maximal effect)
# Procedure, shortened: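 ER-beta-UAS-bla HEK293T (GripTite) cells in 2% charcoal-stripped FBS medium were preincubated 6 hr at 37C, dosed with compound, then stimulated with 1 nM E2 (final) for 16 hr; beta-lactamase reporter read by B/G FRET fluorescence after 2 hr substrate loading.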
# [14] = qHTS assay to identify small molecule agonists or antagonists of the thyroid stimulating hormone receptor (TSHR) signaling pathway - wild type cell line counter screen (AID 1259384)
# Procedure, shortened: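 Wild-type HEK293 cells were plated 18 h at 37 C/5% CO2, pin-dosed with compound plus Ro20-1724 medium, held 30 min at room temperature, then given cAMP-d2 and anti-cAMP-cryptate; fluorescence was read after 1 h. Fifteen concentrations, triplicate.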
# [15] = biological target: Thyrotropin receptor (Homo sapiens) (UniProt P16473); assay: qHTS assay to identify small molecule antagonists of the thyroid stimulating hormone receptor (TSHR) signaling pathway (AID 1259385); note: nearly all actives have a fitted effect of over 20% in size
# Procedure, shortened: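 TSHR-HEK293 cells were plated and held 18 h at 37C/5% CO2, then given compound plus Ro20-1724 and stimulated with TSH at 1.5 ng/mL final. After 30 min at room temperature, cAMP was detected with cAMP-d2/anti-cAMP-cryptate (1 h) by fluorescence.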
# [16] = qHTS assay to identify small molecule agonists of the estrogen receptor alpha (ER-alpha) signaling pathway in the presence of an antagonist - cell viability counter screen (AID 1259386; active = well fitted curve in the direction sought with a large enough effect in the repeat runs; an effect the other way counts as inactive or inconclusive;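 note: cells exposed to compounds for 22 h at 37 °C before the viability read; nearly all actives have a fitted effect of over 30% in size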; note: potency is the fitted concentration of half-maximal effect)
# Procedure, shortened: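 VM7Luc4E2 cells (endogenous full-length ER-alpha, 4×ERE-luciferase) were held 5 days in phenol red-free medium with 10% charcoal-stripped FBS, plated, then given 10.0nM ICI-182,780 and compounds at 15 concentrations for 22hr at 37C; viability read by CellTiter-Fluor fluorescence.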
# [17] = biological target: Progesterone receptor (Homo sapiens) (UniProt P06401); assay: qHTS assay to identify small molecule antagonists of the progesterone receptor (PR) signaling pathway (AID 1346795; active = well fitted inhibition curve with a large enough effect in the signal ratio in the repeat runs, not every such curve was filed as active; the % refers to the signal ratio; note: potency is the fitted concentration of half-maximal effect)
# Procedure, shortened: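 Inhibition of R5020-induced (1 nM final) beta-lactamase reporter signal in PR-UAS-bla HEK293T cells was scored by FRET fluorescence after overnight (16 hr) compound treatment.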
# [18] = qHTS assay to identify small molecule antagonists of the progesterone receptor (PR) signaling pathway - cell viability counter screen (AID 1346798; active = well fitted curve in the direction sought with a large enough effect in the repeat runs; an effect the other way counts as inactive or inconclusive; note: nearly all actives have a fitted effect of over 50% in size; note: potency is the fitted concentration of half-maximal effect)
# Procedure, shortened: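 ATP content as viability readout: CellTiter-Glo luminescence, 30 min room temperature, in PR-UAS-bla HEK293T cells after 16 hr compound/R5020 treatment at 37C and 5% CO2.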
# [19] = qHTS assay to identify small molecule agonists of the estrogen receptor beta (ER-beta) signaling pathway - cell viability counter screen (AID 1259380; active = well fitted curve in the direction sought with a large enough effect in the repeat runs; an effect the other way counts as inactive or inconclusive; note: nearly all actives have a fitted effect of over 30% in size; note: potency is the fitted concentration of half-maximal effect)
# Procedure, shortened: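 ER-beta-UAS-bla HEK293T cells in medium with 2% charcoal-stripped FBS were preincubated 6 hr at 37C, dosed with compound in DMSO for 16 hr, then after the bla read, CellTiter-Glo was added for 30 min at room temperature; luminescence recorded.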
# [20] = qHTS assay to identify small molecule agonists of the progesterone receptor (PR) signaling pathway - cell viability counter screen (AID 1346799); note: nearly all actives have a fitted effect of over 45% in size
# Procedure, shortened: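 Cytotoxicity in PR-bla HEK293T cells: 16 h compound, 37C; CellTiter-Glo added post-FRET read; luminescence after 30 min RT.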
# Chain of Progesterone receptor (Homo sapiens) (P06401 whole entry, looked up): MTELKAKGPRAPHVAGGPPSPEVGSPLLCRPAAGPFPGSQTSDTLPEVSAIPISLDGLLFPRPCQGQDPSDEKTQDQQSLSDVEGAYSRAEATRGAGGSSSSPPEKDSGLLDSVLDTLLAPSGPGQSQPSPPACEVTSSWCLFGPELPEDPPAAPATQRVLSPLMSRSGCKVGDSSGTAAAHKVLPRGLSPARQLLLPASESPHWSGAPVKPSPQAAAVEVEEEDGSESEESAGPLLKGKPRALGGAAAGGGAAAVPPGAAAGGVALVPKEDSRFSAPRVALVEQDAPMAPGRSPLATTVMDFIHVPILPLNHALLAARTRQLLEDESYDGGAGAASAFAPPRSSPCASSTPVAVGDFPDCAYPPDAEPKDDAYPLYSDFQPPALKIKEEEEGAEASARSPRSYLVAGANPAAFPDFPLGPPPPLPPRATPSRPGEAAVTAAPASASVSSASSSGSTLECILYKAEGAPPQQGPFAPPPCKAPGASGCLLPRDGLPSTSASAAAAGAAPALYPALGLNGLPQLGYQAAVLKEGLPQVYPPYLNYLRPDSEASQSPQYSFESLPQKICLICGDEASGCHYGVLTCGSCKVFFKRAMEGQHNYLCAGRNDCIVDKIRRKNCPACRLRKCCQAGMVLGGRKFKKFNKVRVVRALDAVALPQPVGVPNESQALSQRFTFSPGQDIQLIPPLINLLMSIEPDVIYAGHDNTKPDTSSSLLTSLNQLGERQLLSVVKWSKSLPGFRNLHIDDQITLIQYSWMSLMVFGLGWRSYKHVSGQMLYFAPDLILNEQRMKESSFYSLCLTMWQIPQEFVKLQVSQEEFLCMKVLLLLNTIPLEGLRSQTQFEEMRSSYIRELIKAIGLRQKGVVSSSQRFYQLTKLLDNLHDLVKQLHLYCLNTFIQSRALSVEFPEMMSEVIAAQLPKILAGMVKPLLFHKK
# Chain of Thyrotropin-releasing hormone receptor (Homo sapiens) (P34981 whole entry, looked up): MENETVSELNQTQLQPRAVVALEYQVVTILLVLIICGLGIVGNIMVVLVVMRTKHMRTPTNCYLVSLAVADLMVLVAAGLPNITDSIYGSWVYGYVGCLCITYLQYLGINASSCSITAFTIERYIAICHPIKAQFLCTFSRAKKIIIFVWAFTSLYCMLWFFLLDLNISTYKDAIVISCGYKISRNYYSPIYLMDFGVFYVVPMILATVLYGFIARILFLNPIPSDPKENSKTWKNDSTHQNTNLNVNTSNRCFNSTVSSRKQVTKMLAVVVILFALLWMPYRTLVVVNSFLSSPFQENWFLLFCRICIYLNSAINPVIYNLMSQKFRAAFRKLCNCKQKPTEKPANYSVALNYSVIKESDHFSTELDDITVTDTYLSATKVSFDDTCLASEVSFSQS
# Chain of Estrogen receptor beta (Homo sapiens) (Q92731 whole entry, looked up): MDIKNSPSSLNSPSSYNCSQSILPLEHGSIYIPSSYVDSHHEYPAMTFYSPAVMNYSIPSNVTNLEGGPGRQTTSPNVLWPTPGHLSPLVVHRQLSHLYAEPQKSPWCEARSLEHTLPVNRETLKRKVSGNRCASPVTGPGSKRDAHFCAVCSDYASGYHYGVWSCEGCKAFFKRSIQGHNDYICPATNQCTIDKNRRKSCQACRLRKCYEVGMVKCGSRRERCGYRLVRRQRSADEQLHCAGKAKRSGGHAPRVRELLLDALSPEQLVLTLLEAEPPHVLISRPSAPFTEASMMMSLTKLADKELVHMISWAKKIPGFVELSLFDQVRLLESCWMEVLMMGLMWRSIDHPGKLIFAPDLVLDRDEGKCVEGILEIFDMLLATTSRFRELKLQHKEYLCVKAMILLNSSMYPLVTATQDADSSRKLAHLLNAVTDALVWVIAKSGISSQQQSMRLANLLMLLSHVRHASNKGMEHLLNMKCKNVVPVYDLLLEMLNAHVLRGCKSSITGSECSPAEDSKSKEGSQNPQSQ
# Chain of Thyrotropin receptor (Homo sapiens) (P16473 whole entry, looked up): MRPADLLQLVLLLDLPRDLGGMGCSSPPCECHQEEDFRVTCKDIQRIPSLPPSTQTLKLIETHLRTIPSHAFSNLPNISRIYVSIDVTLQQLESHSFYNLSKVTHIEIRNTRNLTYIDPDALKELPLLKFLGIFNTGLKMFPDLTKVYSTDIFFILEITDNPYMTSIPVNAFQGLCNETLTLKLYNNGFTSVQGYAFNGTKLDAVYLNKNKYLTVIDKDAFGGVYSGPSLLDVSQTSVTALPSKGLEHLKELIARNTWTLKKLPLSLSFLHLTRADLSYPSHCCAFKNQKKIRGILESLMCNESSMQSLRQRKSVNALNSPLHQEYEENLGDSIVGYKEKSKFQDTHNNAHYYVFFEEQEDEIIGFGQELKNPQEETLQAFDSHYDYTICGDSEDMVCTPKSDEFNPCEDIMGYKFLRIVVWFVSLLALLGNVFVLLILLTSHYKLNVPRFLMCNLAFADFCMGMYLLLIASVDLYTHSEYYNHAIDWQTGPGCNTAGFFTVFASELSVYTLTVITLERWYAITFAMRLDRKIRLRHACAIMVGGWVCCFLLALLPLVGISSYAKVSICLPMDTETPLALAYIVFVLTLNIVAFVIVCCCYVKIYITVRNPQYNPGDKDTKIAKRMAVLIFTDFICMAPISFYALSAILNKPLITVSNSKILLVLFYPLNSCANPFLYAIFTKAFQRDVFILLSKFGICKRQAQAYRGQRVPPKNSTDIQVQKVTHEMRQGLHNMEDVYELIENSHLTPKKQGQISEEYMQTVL
# Chain of Estrogen receptor (Homo sapiens) (P03372 whole entry, looked up): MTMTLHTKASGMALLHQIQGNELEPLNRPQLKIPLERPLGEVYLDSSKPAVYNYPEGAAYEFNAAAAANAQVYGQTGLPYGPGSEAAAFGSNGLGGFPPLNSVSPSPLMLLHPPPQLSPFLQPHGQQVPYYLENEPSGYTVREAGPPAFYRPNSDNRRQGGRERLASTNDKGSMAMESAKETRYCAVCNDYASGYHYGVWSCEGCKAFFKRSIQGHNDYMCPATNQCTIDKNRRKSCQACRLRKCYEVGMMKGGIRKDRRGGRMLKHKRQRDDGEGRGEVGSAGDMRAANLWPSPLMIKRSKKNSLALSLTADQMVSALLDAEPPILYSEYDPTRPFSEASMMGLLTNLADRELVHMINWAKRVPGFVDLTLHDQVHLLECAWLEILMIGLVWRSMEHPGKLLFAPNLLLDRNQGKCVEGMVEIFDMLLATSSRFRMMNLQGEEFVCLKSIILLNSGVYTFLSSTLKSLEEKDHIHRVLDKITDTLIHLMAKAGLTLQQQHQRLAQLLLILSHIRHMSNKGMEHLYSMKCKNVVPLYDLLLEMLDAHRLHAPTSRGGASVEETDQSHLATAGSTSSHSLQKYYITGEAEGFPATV
# Chain of Androgen receptor (Homo sapiens) (P10275 whole entry, looked up): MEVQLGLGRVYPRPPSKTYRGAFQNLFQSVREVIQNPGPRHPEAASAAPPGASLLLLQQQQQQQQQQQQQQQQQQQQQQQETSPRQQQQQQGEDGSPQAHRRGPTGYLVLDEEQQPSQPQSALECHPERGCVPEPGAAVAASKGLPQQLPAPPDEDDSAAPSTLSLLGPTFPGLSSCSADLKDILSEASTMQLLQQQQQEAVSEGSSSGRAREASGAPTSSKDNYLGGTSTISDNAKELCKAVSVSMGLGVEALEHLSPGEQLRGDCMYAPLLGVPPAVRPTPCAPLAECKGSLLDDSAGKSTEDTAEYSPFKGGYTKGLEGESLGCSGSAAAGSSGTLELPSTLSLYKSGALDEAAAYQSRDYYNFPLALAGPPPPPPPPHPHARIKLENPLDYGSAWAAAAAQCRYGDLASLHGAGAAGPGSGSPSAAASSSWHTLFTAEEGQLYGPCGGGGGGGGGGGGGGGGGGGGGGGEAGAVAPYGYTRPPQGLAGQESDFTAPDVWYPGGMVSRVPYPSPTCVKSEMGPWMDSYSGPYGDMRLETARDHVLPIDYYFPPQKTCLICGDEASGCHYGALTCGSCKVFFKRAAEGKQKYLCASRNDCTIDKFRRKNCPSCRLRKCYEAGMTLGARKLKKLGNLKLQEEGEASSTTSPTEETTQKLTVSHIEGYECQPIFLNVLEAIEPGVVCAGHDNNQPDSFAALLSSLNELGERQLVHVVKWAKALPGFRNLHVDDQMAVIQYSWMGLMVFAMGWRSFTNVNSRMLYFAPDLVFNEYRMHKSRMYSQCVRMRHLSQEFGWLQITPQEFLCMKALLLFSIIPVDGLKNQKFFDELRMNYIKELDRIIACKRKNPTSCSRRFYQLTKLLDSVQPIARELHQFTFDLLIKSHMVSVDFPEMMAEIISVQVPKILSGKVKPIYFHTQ
SMILES,Potency [1],Potency [2],Potency [3],Potency [4],Potency [5],Potency [6],Potency [7],Potency [8],outcome [9],outcome [10],outcome [11],outcome [12],Potency [13],outcome [14],Potency [15],Potency [16],Potency [17],Potency [18],Potency [19],Potency [20]
Cc1ccc(Nc2nccc(N(C)c3ccc4c(C)n(C)nc4c3)n2)cc1S(N)(=O)=O,inactive,1.88 µM (active),inactive,inactive,inactive,inactive,inactive,inactive,inactive,inactive,inactive,inactive,,,,,,,,
COCCOC,inactive,4.13 µM (active),inactive,,,inactive,,,inactive,inactive,inactive,,inactive,inactive,inactive,inactive,inactive,inactive,,
Nc1nc(Cl)nc2c1ncn2[C@@H]1O[C@H](CO)[C@@H](O)[C@@H]1F,inactive,0.841 µM (active),inactive,inactive,,inactive,inactive,inactive,inactive,inactive,inactive,inactive,,inactive,inactive,,inactive,inactive,inactive,inactive
CC(C)(C)C(=O)C(Oc1ccc(Cl)cc1)n1ccnc1 (stereo not given),inactive,inactive,inactive,inactive,,inactive,inactive,inactive,inactive,,inactive,inactive,,inactive,inactive,inactive,23.7 µM (active),inactive,1.19 µM (active),
CCOC(=O)c1ccccc1C,inactive,inactive,inactive,inactive,,,inactive,inactive,inactive,inactive,inactive,inactive,inactive,inactive,inactive,inactive,,15.4 µM (active),,
CO/N=C1\CN(c2nc3c(cc2F)c(=O)c(C(=O)O)cn3C2CC2)CC1CN (stereo not given),inactive,inactive,inactive,inactive,,inactive,inactive,,inactive,inactive,inactive,,,inactive,inactive,,,inactive,,inactive
Cc1ccc(/C=N/n2c(-c3ccccc3)csc2=S)cc1,inactive,inactive,inactive,inactive,,inactive,,inactive,,,inactive,inactive,7.5 µM (active),inactive,inactive,inactive,,,,
O=c1[nH]c2ccc(S(=O)CCN3CCC(Cc4ccc(F)cc4)CC3)cc2o1 (stereo not given),inactive,inactive,inactive,,,inactive,inactive,inactive,inactive,,,inactive,,inactive,,,,,inactive,
CCOC(=O)CC(=O)C(=O)OCC,inactive,inactive,inactive,,1.54 µM (active),,inactive,,inactive,inactive,inactive,,48.6 µM (active),inactive,,,,15.4 µM (active),8.63 µM (active),
CCNC(=O)N1CCN(CCCC(c2ccc(F)cc2)c2ccc(F)cc2)CC1,inactive,3.35 µM (active),inactive,26.6 µM (active),,inactive,inactive,inactive,inactive,inactive,inactive,inactive,21.1 µM (active),,,,,inactive,,
CCCCN(CCCC)CCCOC(=O)c1ccc(N)cc1,inactive,inactive,inactive,inactive,,inactive,,,inactive,inactive,inactive,inactive,inactive,inactive,,,,inactive,,
Cc1cc2nc3ccc(=[N+](C)C)cc-3sc2cc1N,inactive,2.66 µM (active),inactive,3.76 µM (active),inactive,,inactive,,inactive,inactive,inactive,,,,,29.8 µM (active),,,4.22 µM (active),inactive
CCC(C(=O)OCCOCCN(CC)CC)c1ccccc1 (stereo not given),inactive,inactive,inactive,inactive,,,inactive,,inactive,inactive,inactive,,,,,inactive,,inactive,inactive,inactive
CCOC(=O)C(C)Oc1ccc(Oc2nc3ccc(Cl)cc3o2)cc1 (stereo not given),inactive,inactive,inactive,inactive,inactive,inactive,,inactive,inactive,,inactive,inactive,,,,inactive,,inactive,inactive,inactive
Cc1nccn1-c1ccc(Sc2cccc(C3(C(N)=O)CCOCC3)c2)cc1,inactive,3.06 µM (active),inactive,8.63 µM (active),,inactive,inactive,,,inactive,inactive,inactive,9.69 µM (active),inactive,,,,,,
Cc1c(C(=O)NN2CCCCC2)nn(-c2ccc(Cl)cc2Cl)c1-c1ccc(Cl)cc1,inactive,inactive,inactive,inactive,inactive,inactive,inactive,,inactive,,inactive,,,inactive,inactive,,11.9 µM (active),,,
CC(=O)[C@H]1CC[C@H]2[C@@H]3C=CC4=CC(=O)CC[C@@]4(C)[C@@H]3CC[C@]12C,inactive,11.9 µM (active),inactive,inactive,,inactive,inactive,,inactive,inactive,inactive,inactive,,inactive,,,inactive,,inactive,inactive
